This is an account of results in PubChem BioAssay (NCI).

About 79,000 compounds went through this panel and 15% of them were active in at least one assay; those are over-represented in the sample as a whole. Calls of active or inactive are those of the source. No stated cut-off is given here; in the data, active means growth inhibition above about 70%; inactive means the rest.

The nature of the first assay: NCI Yeast Anticancer Drug Screen. Data for the rad50 strain (AID 155).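 Further: 0% = growth of vehicle-only cultures of the same strain.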 The conditions noted are these: S. cerevisiae rad50 strain growth inhibition; at 50.0 µM; active compounds read high. Put shortly:
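Compounds were tested on a yeast strain with an engineered DNA damage repair alteration; the reported value is growth inhibition normalised to vehicle treatment.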
Take `O=S1(=O)CS/C(=N/C(=S)N(Cc2ccccc2)Cc2ccccc2)N1c1ccccc1`: the growth inhibition was 43% (inactive).

With `O=C(OC1OC(COCc2ccccc2)C(OCc2ccccc2)C1OCc1ccccc1)c1ccc([N+](=O)[O-])cc1` (stereo not given), the growth inhibition was 25.2% (inactive).

On to `O=c1cc(-c2ccccc2)oc2c(N=Nc3ccccc3)ccc(O)c12`, for which the growth inhibition was 33.8% (inactive).

In the case of `C=CCNc1ccc(Cl)cc1Cl`, the growth inhibition was -3.5% (inactive).

`O=C(CCc1ccc(O)c(O)c1)NCCc1cc(OCc2ccccc2)cc(OCc2ccccc2)c1`: the growth inhibition was 83.9% (active).

On to `CN(C)c1nc2ccc(Cl)cc2c(=O)[nH]1`, for which the growth inhibition was 6.25% (inactive).

As for `Cc1ccc(S(=O)(=O)OC(c2ccc(C(OS(=O)(=O)c3ccc(C)cc3)(C(F)(F)F)C(F)(F)F)cc2)(C(F)(F)F)C(F)(F)F)cc1`, the growth inhibition was 4.45% (inactive).

On to `CC/C(=C\c1ccc(OC)cc1)c1ccc(OC)cc1`, for which the growth inhibition is -16.1% (inactive).

On to `CC(=O)C1(c2ccccc2)C(C)(C)C(C)(C)C(=O)C(C)(C)C1(C)C`, for which the growth inhibition is 19.4% (inactive).

For `CCOC(=O)NC(=O)c1cn(C2CCCCC2)c(=O)[nH]c1=O`, the growth inhibition is -14.2% (inactive).

For `Cc1ccc(N(C(=O)Nc2ccccc2)C2=NCC(C)S2)cc1C` (stereo not given), the growth inhibition was -29.5% (inactive).

Regarding `N#Cc1c(N)[n+]([O-])c2c([n+]1[O-])CCCC2`, the growth inhibition was 11.4% (inactive).

As to `CC(C)(C)C(=O)CC(=O)C(C)(C)C.[Cu]`, the growth inhibition is -10.2% (inactive).

As to `CC(=O)OCC(CO)(CO)COC(C)=O`, the growth inhibition was 8.25% (inactive).

`CC(C)CN(CC(C)C)C(=O)c1ccc([N+](=O)[O-])cc1`: the growth inhibition is -7.3% (inactive).

In the case of `ON(Cc1ccccc1)Cc1ccccc1`, the growth inhibition is -3.95% (inactive).

Regarding `COC(=O)c1c2c(cc3c1CC1(Cc4cc5c(cc4C1)CCCC5)C3)CCCC2`, the growth inhibition is -6.3% (inactive).

Turning to `N#C/C(=C\C=C\c1ccccc1)C(N)=O`, the growth inhibition is -57.8% (inactive).

Regarding `COC(=O)C(=O)C(C(=O)C(=O)Nc1cccc([N+](=O)[O-])c1)c1nc2ccc(Cl)cc2[nH]c1=O` (stereo not given), the growth inhibition was 15% (inactive).

Consider `O=C1C2C=CC(n3[nH]c(=O)n(Cc4ccccc4)c3=O)CC2C(=O)N1c1ccc(Br)cc1` (stereo not given), for which the growth inhibition was -3.8% (inactive).

`CC1=NC2c3c(-c4ccc(Cl)cc4)cn(-c4ccc(C)cc4)c3N=CN2N1` (stereo not given): the growth inhibition is 7.75% (inactive).

For `CC1CN=C(N(C(=O)Nc2ccc(Cl)cc2)c2cccc(Cl)c2)S1` (stereo not given), the growth inhibition was -30.9% (inactive).

As for `O=C(O)CCCCC1CCCC1`, the growth inhibition is 43.4% (inactive).

On to `O=C(O)c1ccc(Cl)cc1C(=O)c1ccc(Cl)cc1`, for which the growth inhibition was 1.25% (inactive).

Take `CCOC(=O)CC[C@@H](NC(=O)c1ccc(NCc2ccc3nc(OC)c(OC)nc3c2)cc1)C(=O)OCC`: the growth inhibition is 2.7% (inactive).

In the case of `Nc1nc(N)nc(-c2ccccc2NC(=O)c2ccccc2N)n1`, the growth inhibition is 2.15% (inactive).

With `O=C(O)c1c2ccccc2nc2c1sc1ccccc12`, the growth inhibition was -17.9% (inactive).

As for `CS(=O)(=O)OC12CC3CC(CC(C3)C1)C2`, the growth inhibition was 7.3% (inactive).

Regarding `O=C(Nc1ccc([N+](=O)[O-])cc1)c1ccc(Cl)cc1`, the growth inhibition is -4.7% (inactive).

For the molecule `CC(C)c1ccc2c(c1)CCC1C2(C)CCCC1(C)C(O)c1ccccc1` (stereo not given), the growth inhibition was 9.45% (inactive).

Turning to `Nc1c(C(=O)O)cccc1C(=O)O`, the growth inhibition was 5.25% (inactive).

As for `CCC1(CC)C(=O)NN(C(=O)c2ccccc2)C1=O`, the growth inhibition is 19.3% (inactive).

Regarding `C#CCN(C(=O)C(F)(F)F)C(/C=C\C(=O)OC)(C(=O)OCC)C(=O)OCC`, the growth inhibition is -10.3% (inactive).

Consider `CCC(=O)C(CC)c1ccccc1` (stereo not given), for which the growth inhibition was 9.25% (inactive).

Take `O=C(CCn1ccnc1[N+](=O)[O-])NCCCn1ccnc1[N+](=O)[O-]`: the growth inhibition was -24.1% (inactive).

Turning to `CC1(C)OC2OC(C3CC3)C(O)C2O1` (stereo not given), the growth inhibition was -4.1% (inactive).

With `COc1ccc(NC(=O)N(C)Cc2ccccc2Cl)cc1`, the growth inhibition is -0.35% (inactive).

In the case of `[N-]=[N+]=CC(=O)CCN1C(=O)c2ccccc2C1=O`, the growth inhibition was -9.85% (inactive).

For the molecule `CSc1ccc(NC(=O)Nc2ccccc2C(F)(F)F)cc1`, the growth inhibition is 2.05% (inactive).

For the molecule `CCOC(OCC)C(C)(C)OC=O`, the growth inhibition was -9.2% (inactive).

Another assay can be described thus: NCI Yeast Anticancer Drug Screen. Data for the mec2-1 strain (AID 157). The following applies: S. cerevisiae mec2-1 strain, at 50.0 µM, active compounds read high. In short, it runs like this: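 Test agents were screened against the mec2-1 yeast strain, with defined DNA repair or cell cycle alteration. Growth was scored as inhibition against vehicle-only controls.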
For `O=S1(=O)CS/C(=N/C(=S)N(Cc2ccccc2)Cc2ccccc2)N1c1ccccc1`, the growth inhibition is 14% (inactive).

Consider `O=C(OC1OC(COCc2ccccc2)C(OCc2ccccc2)C1OCc1ccccc1)c1ccc([N+](=O)[O-])cc1` (stereo not given), for which the growth inhibition is -12.2% (inactive).

On to `O=c1cc(-c2ccccc2)oc2c(N=Nc3ccccc3)ccc(O)c12`, for which the growth inhibition was -14.8% (inactive).

Turning to `C=CCNc1ccc(Cl)cc1Cl`, the growth inhibition is -6.25% (inactive).

With `O=C(CCc1ccc(O)c(O)c1)NCCc1cc(OCc2ccccc2)cc(OCc2ccccc2)c1`, the growth inhibition was 88.4% (active).

Regarding `CN(C)c1nc2ccc(Cl)cc2c(=O)[nH]1`, the growth inhibition is 4.55% (inactive).

In the case of `Cc1ccc(S(=O)(=O)OC(c2ccc(C(OS(=O)(=O)c3ccc(C)cc3)(C(F)(F)F)C(F)(F)F)cc2)(C(F)(F)F)C(F)(F)F)cc1`, the growth inhibition was 6.65% (inactive).

With `CC/C(=C\c1ccc(OC)cc1)c1ccc(OC)cc1`, the growth inhibition is -31.1% (inactive).

Turning to `CC(=O)C1(c2ccccc2)C(C)(C)C(C)(C)C(=O)C(C)(C)C1(C)C`, the growth inhibition is 7.55% (inactive).

On to `CCOC(=O)NC(=O)c1cn(C2CCCCC2)c(=O)[nH]c1=O`, for which the growth inhibition was -3.95% (inactive).

For the molecule `Cc1ccc(N(C(=O)Nc2ccccc2)C2=NCC(C)S2)cc1C` (stereo not given), the growth inhibition is -17.9% (inactive).

Turning to `N#Cc1c(N)[n+]([O-])c2c([n+]1[O-])CCCC2`, the growth inhibition was 3.35% (inactive).

Take `CC(C)(C)C(=O)CC(=O)C(C)(C)C.[Cu]`: the growth inhibition is -9.35% (inactive).

On to `CC(=O)OCC(CO)(CO)COC(C)=O`, for which the growth inhibition is 8.65% (inactive).

On to `CC(C)CN(CC(C)C)C(=O)c1ccc([N+](=O)[O-])cc1`, for which the growth inhibition was 22.8% (inactive).

Take `ON(Cc1ccccc1)Cc1ccccc1`: the growth inhibition is -26.9% (inactive).

Regarding `COC(=O)c1c2c(cc3c1CC1(Cc4cc5c(cc4C1)CCCC5)C3)CCCC2`, the growth inhibition was -16.4% (inactive).

For `N#C/C(=C\C=C\c1ccccc1)C(N)=O`, the growth inhibition is -27.6% (inactive).

Regarding `COC(=O)C(=O)C(C(=O)C(=O)Nc1cccc([N+](=O)[O-])c1)c1nc2ccc(Cl)cc2[nH]c1=O` (stereo not given), the growth inhibition is -22.2% (inactive).

Take `O=C1C2C=CC(n3[nH]c(=O)n(Cc4ccccc4)c3=O)CC2C(=O)N1c1ccc(Br)cc1` (stereo not given): the growth inhibition is 3.8% (inactive).

For the molecule `CC1=NC2c3c(-c4ccc(Cl)cc4)cn(-c4ccc(C)cc4)c3N=CN2N1` (stereo not given), the growth inhibition was -5.9% (inactive).

Regarding `CC1CN=C(N(C(=O)Nc2ccc(Cl)cc2)c2cccc(Cl)c2)S1` (stereo not given), the growth inhibition was -13.7% (inactive).

With `O=C(O)CCCCC1CCCC1`, the growth inhibition is 8.3% (inactive).

For the molecule `O=C(O)c1ccc(Cl)cc1C(=O)c1ccc(Cl)cc1`, the growth inhibition is 8.75% (inactive).

In the case of `CCOC(=O)CC[C@@H](NC(=O)c1ccc(NCc2ccc3nc(OC)c(OC)nc3c2)cc1)C(=O)OCC`, the growth inhibition was -10.2% (inactive).

With `Nc1nc(N)nc(-c2ccccc2NC(=O)c2ccccc2N)n1`, the growth inhibition was 14.3% (inactive).

Turning to `O=C(O)c1c2ccccc2nc2c1sc1ccccc12`, the growth inhibition is -8% (inactive).

Turning to `CS(=O)(=O)OC12CC3CC(CC(C3)C1)C2`, the growth inhibition was -9.1% (inactive).

Regarding `O=C(Nc1ccc([N+](=O)[O-])cc1)c1ccc(Cl)cc1`, the growth inhibition is 7.75% (inactive).

With `CC(C)c1ccc2c(c1)CCC1C2(C)CCCC1(C)C(O)c1ccccc1` (stereo not given), the growth inhibition was -6.65% (inactive).

On to `Nc1c(C(=O)O)cccc1C(=O)O`, for which the growth inhibition was -18.6% (inactive).

Consider `CCC1(CC)C(=O)NN(C(=O)c2ccccc2)C1=O`, for which the growth inhibition is -20.1% (inactive).

As to `C#CCN(C(=O)C(F)(F)F)C(/C=C\C(=O)OC)(C(=O)OCC)C(=O)OCC`, the growth inhibition was -24.9% (inactive).

Regarding `CCC(=O)C(CC)c1ccccc1` (stereo not given), the growth inhibition is -8% (inactive).

Turning to `O=C(CCn1ccnc1[N+](=O)[O-])NCCCn1ccnc1[N+](=O)[O-]`, the growth inhibition is -2.15% (inactive).

Regarding `CC1(C)OC2OC(C3CC3)C(O)C2O1` (stereo not given), the growth inhibition was 4.75% (inactive).

Turning to `COc1ccc(NC(=O)N(C)Cc2ccccc2Cl)cc1`, the growth inhibition is -10.8% (inactive).

On to `[N-]=[N+]=CC(=O)CCN1C(=O)c2ccccc2C1=O`, for which the growth inhibition was -0.85% (inactive).

Regarding `CSc1ccc(NC(=O)Nc2ccccc2C(F)(F)F)cc1`, the growth inhibition was -3.25% (inactive).

On to `CCOC(OCC)C(C)(C)OC=O`, for which the growth inhibition is -20.8% (inactive).
